Measured values from PubChem BioAssay AID2521 (Sanford-Burnham Center for Chemical Genomics, 2010).
Screen size: about 330,000 compounds; about 1,100 (0.33%) were called active. This is one part of a sample in which actives are shown more often than they occur. Values without a mark were called inactive.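 The calls were made as follows: active = inhibition above about 40% at 20 µM (limit read from the data); inactive = the rest.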

These compounds were tested against Apelin receptor (Homo sapiens) (UniProt P35414) (assay: blockade of apelin-induced APJ beta-arrestin recruitment – CHO-K1 cells, beta-arrestin complementation, luminescence, primary screen (AID 2521;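 also: cells challenged with 10 nM apelin-13 agonist together with compound; plate controls were apelin-13 plus DMSO wells for no effect and DMSO wells lacking apelin-13 for full effect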)). Conditions: at 20 µM, active compounds read high.
Chain of Apelin receptor (Homo sapiens) (P35414 whole entry, looked up): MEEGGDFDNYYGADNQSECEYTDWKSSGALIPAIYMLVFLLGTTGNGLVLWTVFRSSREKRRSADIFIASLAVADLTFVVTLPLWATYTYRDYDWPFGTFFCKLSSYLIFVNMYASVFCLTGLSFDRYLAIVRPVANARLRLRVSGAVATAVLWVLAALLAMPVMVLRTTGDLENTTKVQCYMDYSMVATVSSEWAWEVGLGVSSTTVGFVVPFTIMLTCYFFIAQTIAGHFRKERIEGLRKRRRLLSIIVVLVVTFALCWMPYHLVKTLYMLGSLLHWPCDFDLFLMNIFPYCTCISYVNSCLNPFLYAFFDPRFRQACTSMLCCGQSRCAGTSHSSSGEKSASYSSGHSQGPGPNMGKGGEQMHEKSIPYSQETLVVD

| SMILES | inhibition |
| --- | --- |
| Cc1c(C(=O)N2CCCc3ccccc32)sc2nc(-c3ccccc3)cn12 | 21% |
| CC(CN1CCOCC1)OC(=O)c1ccc(C(C)(C)C)cc1 (stereo unspecified) | 77% (active) |
| CC(C)c1ccc(NS(=O)(=O)c2cn(C)c(=O)n(C)c2=O)cc1 | 7.41% |
| O=C(CCc1nc2ccccc2c(=O)[nH]1)OCC(=O)c1cccc(Cl)c1 | 46% (active) |
| CC(=O)C1=C(O)C(=O)N(c2cccnc2)C1c1ccc([N+](=O)[O-])cc1 (stereo unspecified) | 5.89% |
| Cc1ccc(N2CCN(S(=O)(=O)c3ccc(F)cc3)CC2)c(C)c1 | 17.5% |
| COC(=O)c1ccc(NCC(=O)c2ccccc2)cc1 | 72.4% (active) |
| N#CCCN(CCC#N)c1nnc(-c2ccccc2)s1 | 1.67% |
| CC(=O)Nc1ccc(S(=O)(=O)Nc2nc3n(n2)C(c2ccccc2)CC(=O)N3)cc1 (stereo unspecified) | -9.74% |
| CCOC(=O)[C@H]1CCC[C@@H](NS(=O)(=O)c2ccc(NC(C)=O)cc2)C1 | 6.91% |
| S=C(NNC(=S)NC1CC2C=CC1C2)NC1CC2C=CC1C2 (stereo unspecified) | 9.22% |
| CCc1ccc2c(c1)C1(NN=C(c3ccccc3)S1)C(=O)N2 (stereo unspecified) | 43.3% (active) |
| O=S(N1CCCCCC1)C12CC3CC(CC(C3)C1)C2 (stereo unspecified) | -12.7% |
| c1ccc(Cc2nn3c(Cn4cnc5ccccc54)nnc3s2)cc1 | 7.67% |
| COc1cccc(NC(=O)C/C(C)=N/NC(=O)C2CCCCC2)c1 | -8.71% |
| CN1CCN(/N=C2/C(=O)Nc3ccc([N+](=O)[O-])cc32)CC1 | 2.6% |
| O=C(c1cccc(-n2cccc2)c1)N1CCN(S(=O)(=O)c2ccc(F)cc2)CC1 | -9.43% |
| O=[N+]([O-])c1c(NCCO)cc(Sc2nc3ccccc3s2)c2nonc12 | 95.4% (active) |
| CC1CCN(C(=O)c2cc3nc(C4CC4)cc(C(F)(F)F)n3n2)CC1 | 1.74% |
| CN1C=CC=C/C1=C1\SC(=S)N(Cc2ccccc2)C1=O | 3.59% |
| O=C1/C(=C/c2coc3ccc(O)cc3c2=O)SC(=S)N1c1ccccc1 | 29.3% |
| Cc1cc(C(F)F)n2nc(C(=O)Nc3ccc(S(=O)(=O)NC45CC6CC(CC(C6)C4)C5)cc3)nc2n1 | 10.3% |
| COc1ccc(CNc2cc(C)cc(C)c2)cc1OC | -9.47% |
| COc1ccc(CS(=O)/C(Cl)=C(/Cl)C(=O)Nc2ccc(OC)nc2)cc1 (stereo unspecified) | 67.6% (active) |
| CC1CC2=C(CC1/C=N/NC(N)=S)C(C)(C)CCC2 (stereo unspecified) | 49.2% (active) |
| O=C(NC1CCCCC1)C1CCC(CNS(=O)(=O)c2ccccc2)CC1 (stereo unspecified) | -0.098% |

| SMILES | inhibition |
| --- | --- |
| CN(C(=O)COC(=O)Cn1cnc2c1c(=O)n(C)c(=O)n2C)C1(C#N)CCCCC1 | -8.66% |
| O=C(C1CC(=O)N(c2ccc(Br)cc2)C1)N1CCCC1 (stereo unspecified) | -9.51% |
| COc1cccc(NC(C)=[N+](C)CCNS(=O)(=O)c2ccc(Cl)cc2)c1 | 13.5% |
| Cc1cc(Cl)nc(NC(=O)Nc2cccc(Cl)c2)n1 | 12.4% |
| COc1ccc(NC(=O)CCCC(=O)c2ccccc2)cc1 | -8.49% |
| Cc1ccc(SC(C)C(=O)NCc2ccc(F)cc2)cc1 (stereo unspecified) | 16.8% |
| CC(CN1CCOCC1)OC(=O)c1ccc(Cl)cc1Cl (stereo unspecified) | -5.38% |
| O=C(CSc1ncnc2c1nnn2Cc1ccc(F)cc1)NC1CCCC1 | 23.2% |
| CC(Oc1ccccc1F)C(=O)NN (stereo unspecified) | -7.83% |
| Cc1ccc(C(=O)N(CN2CCCC2=O)c2ccc(F)cc2)cc1 | -13.9% |
| CCCCCCNC(=O)CSc1nccn1Cc1ccccc1 | 15.6% |
| O=C(CN1CCN(c2ccc(Cl)cc2)CC1)c1ccccc1 | -15.1% |
| CCN(CC(=O)Nc1ccc(OC)cc1)C(=O)CSCc1ccc(C)cc1 | 12.9% |
| COC(=O)c1cc(NC(=O)CN2CCC(C(N)=O)(N3CCCCC3)CC2)cc(C(=O)OC)c1 | 12.5% |
| Cc1cccc(N2CCC(NCc3c(C(=O)N4CCCCC4)nc4c(C)cccn34)CC2)c1 | -3.54% |
| COc1ccc(S(=O)(=O)n2cnc3ccccc32)c(C)c1 | 2.56% |
| O=C(CSc1cccc2cccnc12)N/N=C/c1cccnc1 | 41.8% (active) |
| Cc1cc(C(=O)CC#N)c(C)n1-c1c(C)n(C)n(-c2ccccc2)c1=O | 9.25% |
| CC(=O)c1c(C)[nH]c(C(=O)CN2C(=O)NC(C)(C)C2=O)c1C | 8.53% |
| Cc1cccc(NC(=S)Nc2ccc(Cl)c(Cl)c2)c1 | 9.23% |
| C[C@H](NC(=O)c1nc[nH]c1C(=O)NCC(=O)OC(C)(C)C)C(=O)OCc1ccccc1 | -0.246% |
| CCCNc1ncnc2sc(C)c(C)c12 | 19.7% |
| CCOC(=O)CN1C(=O)C(=O)c2cc(C)ccc21 | -0.658% |
| CC(Oc1ccc(F)cc1)C(=O)Nc1cc(S(=O)(=O)N2CCOCC2)ccc1N1CCN(C)CC1 (stereo unspecified) | 11.7% |
| COc1ccc(OC(C)C(=O)Nc2cccnc2)cc1 (stereo unspecified) | 15.8% |
